Assay [1] addresses human Adenosine A2a Receptor (AdoRA2a), ADORA2A (gene 135) (UniProt P29274). The assay can be described thus: NVS_GPCR_hAdoRA2a: NovaScreen (NVS) G Protein-Coupled Receptor Assay for human Adenosine A2a Receptor (AdoRA2a) (AID 2283256). Summed up:
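Radioligand displacement on HEK293-derived membrane protein, cell-free; filter-based scintillation counting 1.5 hours after dosing, loss of signal vs DMSO. Single-point duplicate screen at 25 uM, actives retested in concentration series.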

In assay [2] the target is human Thromboxane A2 Receptor (TXA2), TBXA2R (gene 6915) (UniProt P21731). The assay can be described thus: NVS_GPCR_hTXA2: NovaScreen (NVS) G Protein-Coupled Receptor Assay for human Thromboxane A2 Receptor (TXA2) (AID 2283282).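 Further: actives reduce bound radioligand signal relative to DMSO baseline.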 Summed up:
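Cell-free radioligand binding on membrane protein from human platelets; radioligand displacement read by filter-based scintillation counting after 1 h. Primary screen in duplicate at 25 uM, actives then run in concentration series; loss of signal versus DMSO.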

Assay [3] deals with human Opioid Receptor Mu (Opiate Mu), OPRM1 (gene 4988) (UniProt P35372). The assay can be described thus: NVS_GPCR_hOpiate_mu: NovaScreen (NVS) G Protein-Coupled Receptor Assay for human Opioid Receptor Mu (Opiate Mu) (AID 2283290).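 Further: hits lower bound tracer signal versus DMSO meaning displacement of the ligand.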 Summed up: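 CHO-derived receptor protein, cell-free; radioligand displacement, filtration + scintillation counting, read at 2.5 h. DMSO = negative control/baseline. Primary: 25 uM single conc, duplicate; secondary: concentration series.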

Assay [4] addresses human Androgen Receptor (AR), AR (gene 367) (UniProt P10275). The assay can be described thus: NVS_NR_hAR: NovaScreen (NVS) Nuclear Receptor Binding Assay for human Androgen Receptor (AR) (AID 2283332). A digest of the protocol: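 LnCAP cell-free extract; radioligand displacement read by scintillation counting after 20 h. Primary screen single concentration 25 uM in duplicate, actives then run as concentration series; loss-of-signal fitted relative to DMSO baseline.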

Assay [5] has as its target chimpanzee Androgen Receptor (AR), AR (gene 747460) (UniProt O97775). In words: NVS_NR_cAR: NovaScreen (NVS) Nuclear Receptor Binding Assay for chimpanzee Androgen Receptor (AR) (AID 2283346).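 Further: a loss of bound radioligand signal versus DMSO counts as binding.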 Summed up: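 Radioligand binding to chimpanzee AR expressed in Sf9/Sf21 cells, cell-free, measured 72 h after dosing by lysate-based scintillation counting. Loss of signal vs DMSO; initial duplicate screen at 25 uM, actives retested in concentration series.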

The target of assay [6] is human Neurokinin, NK2 Receptor, TACR2 (gene 6865) (UniProt P21452). The assay can be described thus: NVS_GPCR_hNK2: NovaScreen (NVS) G Protein-Coupled Receptor Assay for human Neurokinin, NK2 Receptor (AID 2283278).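 Further: actives reduce bound radioligand signal relative to DMSO baseline.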 Summed up:
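Filter-based scintillation counting measured radioligand bound to receptor extracted from CHO cells, 4 hours after compound addition. Chemicals screened first at 25 uM in duplicate, with actives retested in concentration series relative to DMSO.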

Assay [7] concerns the target human Peripheral-type Benzodiazepine Receptor (PBR), TSPO (gene 706) (UniProt P30536). In words: NVS_MP_hPBR: NovaScreen (NVS) Membrane Protein Assay for human Peripheral-type Benzodiazepine Receptor (PBR) (AID 2283331).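 Further: hits reduce radioligand binding relative to DMSO baseline.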 A digest of the protocol:
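Radioligand displacement on human colonic cell membranes, 1 h incubation; bound radioactivity by filtration and scintillation counting. Primary screen in duplicate at 25 uM single concentration, actives followed up in concentration series; loss of binding versus DMSO.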

In assay [8] the target is human Adenosine A1 Receptor (AdoRA1), ADORA1 (gene 134) (UniProt P30542). In words: NVS_GPCR_hAdoRA1: NovaScreen (NVS) G Protein-Coupled Receptor Assay for human Adenosine A1 Receptor (AdoRA1) (AID 2283254). A digest of the protocol: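 Hum. cortical membranes + radioligand, cmpd 1 h; filtration, scintillation count. Readout = decrease vs DMSO. Primary 25 uM dup; hits → conc. series.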

In assay [9] the target is Muscarinic acetylcholine receptor M2 (Homo sapiens) (UniProt P08172). The assay can be described thus: NVS_GPCR_hM2: NovaScreen (NVS) G Protein-Coupled Receptor Assay for human Muscarinic, M2 Receptor (AID 2283273). Summed up: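 Radioligand displacement on human M2 receptor membranes from CHO cells, 1 h incubation, filtration with scintillation counting. Primary screen in duplicate at 25 uM; actives retested in concentration series; loss of signal fitted versus DMSO.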

For assay [10], the target named is Sodium channel protein type 1 subunit alpha (Rattus norvegicus) (UniProt P04774). The assay can be described thus: NVS_IC_rNaCh_site2: NovaScreen (NVS) Ion Channel Assay for rat Sodium Channel, Site 2 (NaCh) (AID 2283322).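 Further: hit means loss of radioligand binding signal relative to DMSO so AC50 marks displacement.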 Summed up:
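Membranes: rat forebrain. Format: competitive radioligand displacement, filter separation, scintillation readout, 1 h exposure. Primary screen in duplicate at 25 uM; actives retested in concentration series.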

Assay [11] is described as follows: NVS_IC_rCaBTZCHL: NovaScreen (NVS) Ion Channel Assay for Calcium Channel, Type L, Benzothiazepine Site (CaBTZCHL) (AID 2283337). A digest of the protocol: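 Scintillation counting of filter-bound radioligand gave the read-out, with reduced binding versus DMSO scored as activity. Membranes came from rat cortex and were read 1.5 h after compound addition. Chemicals were screened first in duplicate at 25 uM.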

In assay [12] the target is guinea pig Opioid, Kappa 1 Receptor (OpiateK), OPRK1 (gene 100135587) (UniProt P41144). In words: NVS_GPCR_gOpiateK: NovaScreen (NVS) G Protein-Coupled Receptor Assay for guinea pig Opioid, Kappa 1 Receptor (OpiateK) (AID 2283252).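 Further: radioligand displacement from kappa opioid receptor in guinea pig cerebellar membranes; active means reduced radioligand binding relative to DMSO.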 A digest of the protocol:
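Guinea pig cerebellar membranes, radioligand displacement with filter-based scintillation counting, 2 h after dosing. Primary screen single concentration 25 uM in duplicate; actives retested in concentration series; loss of binding fitted versus DMSO.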

In assay [13] the target is rat Neonicotinoid receptor (NNR), Chrna7 (gene 25302) (UniProt Q05941). In words: NVS_LGIC_rNNR_BungSens: NovaScreen (NVS) Ligand-Gated Ion Channel Assay for rat Neonicotinoid receptor (NNR) (AID 2283315). Summed up: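 Radioligand displacement binding on rat cortical membranes, 2.5 h incubation, filtration and scintillation counting. Loss of specific binding fitted relative to DMSO.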

Values joined by “and” are separate entries in the source; they are usually repeats but may differ in a detail not shown here. Equal values may be shown once. Records with an inconclusive call do not appear. Active and inactive are the calls of the source. How the source made its calls: active means hit-call score of the fitted dose curve at least 0.9, where 1 is the maximum; inconclusive means response in the unintended direction; inactive means score below 0.9.

Chain of human Peripheral-type Benzodiazepine Receptor (PBR), TSPO (gene 706) (P30536 whole entry, looked up): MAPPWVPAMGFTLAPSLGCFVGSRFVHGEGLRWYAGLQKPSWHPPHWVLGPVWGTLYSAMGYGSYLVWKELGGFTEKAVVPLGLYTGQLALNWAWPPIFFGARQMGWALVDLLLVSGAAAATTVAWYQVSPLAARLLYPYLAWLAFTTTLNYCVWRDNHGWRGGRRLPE
Chain of chimpanzee Androgen Receptor (AR), AR (gene 747460) (O97775 whole entry, looked up): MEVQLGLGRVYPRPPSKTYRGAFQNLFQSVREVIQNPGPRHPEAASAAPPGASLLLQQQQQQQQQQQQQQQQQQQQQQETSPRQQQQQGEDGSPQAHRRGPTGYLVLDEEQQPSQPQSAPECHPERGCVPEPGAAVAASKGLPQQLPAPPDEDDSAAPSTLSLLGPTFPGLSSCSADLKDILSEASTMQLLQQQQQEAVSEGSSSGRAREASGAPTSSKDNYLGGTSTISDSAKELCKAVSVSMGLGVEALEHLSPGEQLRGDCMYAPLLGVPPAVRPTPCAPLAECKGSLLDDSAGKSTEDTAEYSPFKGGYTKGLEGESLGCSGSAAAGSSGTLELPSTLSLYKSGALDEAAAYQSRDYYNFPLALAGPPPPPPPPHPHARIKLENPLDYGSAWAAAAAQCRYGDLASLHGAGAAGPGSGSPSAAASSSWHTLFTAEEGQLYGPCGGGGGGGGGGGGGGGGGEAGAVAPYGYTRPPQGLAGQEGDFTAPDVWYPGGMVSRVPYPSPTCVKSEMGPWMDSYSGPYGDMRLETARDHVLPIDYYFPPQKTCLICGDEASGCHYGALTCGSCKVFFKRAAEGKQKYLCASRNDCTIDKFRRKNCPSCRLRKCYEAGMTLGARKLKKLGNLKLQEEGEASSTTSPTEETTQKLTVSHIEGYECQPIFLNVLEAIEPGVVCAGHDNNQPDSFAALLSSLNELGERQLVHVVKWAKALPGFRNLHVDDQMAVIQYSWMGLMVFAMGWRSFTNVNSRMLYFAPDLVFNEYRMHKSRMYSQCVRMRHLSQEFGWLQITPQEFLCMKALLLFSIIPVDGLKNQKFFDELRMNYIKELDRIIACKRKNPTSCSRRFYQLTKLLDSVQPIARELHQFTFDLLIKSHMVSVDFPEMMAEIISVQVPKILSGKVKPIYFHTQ
Chain of human Thromboxane A2 Receptor (TXA2), TBXA2R (gene 6915) (P21731 whole entry, looked up): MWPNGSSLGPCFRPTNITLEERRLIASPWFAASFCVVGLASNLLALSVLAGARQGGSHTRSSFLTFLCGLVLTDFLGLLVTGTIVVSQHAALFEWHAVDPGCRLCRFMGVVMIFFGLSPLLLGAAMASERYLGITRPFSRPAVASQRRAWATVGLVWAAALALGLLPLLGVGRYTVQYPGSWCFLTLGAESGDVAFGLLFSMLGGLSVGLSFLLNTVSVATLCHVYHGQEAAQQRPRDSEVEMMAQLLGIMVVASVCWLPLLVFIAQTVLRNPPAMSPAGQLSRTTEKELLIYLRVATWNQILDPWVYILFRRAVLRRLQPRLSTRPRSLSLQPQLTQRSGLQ
Chain of human Opioid Receptor Mu (Opiate Mu), OPRM1 (gene 4988) (P35372 whole entry, looked up): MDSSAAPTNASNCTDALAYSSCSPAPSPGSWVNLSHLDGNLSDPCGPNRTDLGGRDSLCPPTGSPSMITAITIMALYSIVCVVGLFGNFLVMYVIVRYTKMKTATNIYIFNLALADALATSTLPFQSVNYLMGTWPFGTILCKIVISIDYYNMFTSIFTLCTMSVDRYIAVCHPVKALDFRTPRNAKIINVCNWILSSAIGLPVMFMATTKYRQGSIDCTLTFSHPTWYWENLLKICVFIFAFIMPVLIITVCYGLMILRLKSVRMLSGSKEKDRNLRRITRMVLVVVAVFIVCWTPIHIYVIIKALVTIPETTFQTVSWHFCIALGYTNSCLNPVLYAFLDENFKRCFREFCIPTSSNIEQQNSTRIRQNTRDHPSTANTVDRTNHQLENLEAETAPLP
Chain of human Neurokinin, NK2 Receptor, TACR2 (gene 6865) (P21452 whole entry, looked up): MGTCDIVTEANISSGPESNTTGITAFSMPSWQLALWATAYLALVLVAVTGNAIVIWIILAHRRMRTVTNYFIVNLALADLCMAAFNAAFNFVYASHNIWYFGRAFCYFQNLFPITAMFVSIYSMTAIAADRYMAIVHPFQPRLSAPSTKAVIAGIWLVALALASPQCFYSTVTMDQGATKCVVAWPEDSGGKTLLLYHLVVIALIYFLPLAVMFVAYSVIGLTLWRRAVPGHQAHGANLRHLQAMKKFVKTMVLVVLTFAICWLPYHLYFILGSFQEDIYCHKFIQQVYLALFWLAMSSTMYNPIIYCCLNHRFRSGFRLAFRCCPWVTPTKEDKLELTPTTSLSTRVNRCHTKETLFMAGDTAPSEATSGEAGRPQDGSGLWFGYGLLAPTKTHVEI
Chain of Muscarinic acetylcholine receptor M2 (Homo sapiens) (P08172 whole entry, looked up): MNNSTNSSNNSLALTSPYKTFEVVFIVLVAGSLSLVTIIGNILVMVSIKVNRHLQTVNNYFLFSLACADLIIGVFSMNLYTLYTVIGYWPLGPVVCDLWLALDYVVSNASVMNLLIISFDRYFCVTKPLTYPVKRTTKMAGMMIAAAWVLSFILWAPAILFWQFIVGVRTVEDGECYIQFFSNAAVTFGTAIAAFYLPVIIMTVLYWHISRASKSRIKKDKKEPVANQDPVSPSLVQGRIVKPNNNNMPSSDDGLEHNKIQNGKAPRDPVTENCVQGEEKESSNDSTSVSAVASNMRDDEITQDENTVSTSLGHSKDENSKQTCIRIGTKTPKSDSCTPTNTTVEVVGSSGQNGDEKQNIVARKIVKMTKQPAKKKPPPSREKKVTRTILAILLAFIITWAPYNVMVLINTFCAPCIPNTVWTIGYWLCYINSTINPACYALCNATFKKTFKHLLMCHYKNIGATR
Chain of human Adenosine A2a Receptor (AdoRA2a), ADORA2A (gene 135) (P29274 whole entry, looked up): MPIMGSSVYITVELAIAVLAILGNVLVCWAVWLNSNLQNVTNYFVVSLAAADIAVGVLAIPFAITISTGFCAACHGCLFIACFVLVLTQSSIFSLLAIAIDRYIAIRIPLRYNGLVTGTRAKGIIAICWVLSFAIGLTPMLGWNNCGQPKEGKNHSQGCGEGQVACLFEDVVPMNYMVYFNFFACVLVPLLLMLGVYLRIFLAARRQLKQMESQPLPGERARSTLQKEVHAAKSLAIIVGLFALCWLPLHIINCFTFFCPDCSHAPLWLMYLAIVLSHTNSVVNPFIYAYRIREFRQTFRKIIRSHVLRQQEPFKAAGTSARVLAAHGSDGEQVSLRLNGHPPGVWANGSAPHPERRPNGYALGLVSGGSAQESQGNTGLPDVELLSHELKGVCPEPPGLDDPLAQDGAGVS
Chain of guinea pig Opioid, Kappa 1 Receptor (OpiateK), OPRK1 (gene 100135587) (P41144 whole entry, looked up): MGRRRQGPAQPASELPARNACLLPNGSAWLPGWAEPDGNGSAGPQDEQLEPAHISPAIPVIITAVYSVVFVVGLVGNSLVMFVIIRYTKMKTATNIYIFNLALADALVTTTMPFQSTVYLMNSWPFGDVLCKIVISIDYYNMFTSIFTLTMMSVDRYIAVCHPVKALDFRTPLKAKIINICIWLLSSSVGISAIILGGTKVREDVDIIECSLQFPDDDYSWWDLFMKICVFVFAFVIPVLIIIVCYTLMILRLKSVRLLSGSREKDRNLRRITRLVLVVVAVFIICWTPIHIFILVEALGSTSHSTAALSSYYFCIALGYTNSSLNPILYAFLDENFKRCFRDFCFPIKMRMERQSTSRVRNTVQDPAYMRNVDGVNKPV
Chain of human Androgen Receptor (AR), AR (gene 367) (P10275 whole entry, looked up): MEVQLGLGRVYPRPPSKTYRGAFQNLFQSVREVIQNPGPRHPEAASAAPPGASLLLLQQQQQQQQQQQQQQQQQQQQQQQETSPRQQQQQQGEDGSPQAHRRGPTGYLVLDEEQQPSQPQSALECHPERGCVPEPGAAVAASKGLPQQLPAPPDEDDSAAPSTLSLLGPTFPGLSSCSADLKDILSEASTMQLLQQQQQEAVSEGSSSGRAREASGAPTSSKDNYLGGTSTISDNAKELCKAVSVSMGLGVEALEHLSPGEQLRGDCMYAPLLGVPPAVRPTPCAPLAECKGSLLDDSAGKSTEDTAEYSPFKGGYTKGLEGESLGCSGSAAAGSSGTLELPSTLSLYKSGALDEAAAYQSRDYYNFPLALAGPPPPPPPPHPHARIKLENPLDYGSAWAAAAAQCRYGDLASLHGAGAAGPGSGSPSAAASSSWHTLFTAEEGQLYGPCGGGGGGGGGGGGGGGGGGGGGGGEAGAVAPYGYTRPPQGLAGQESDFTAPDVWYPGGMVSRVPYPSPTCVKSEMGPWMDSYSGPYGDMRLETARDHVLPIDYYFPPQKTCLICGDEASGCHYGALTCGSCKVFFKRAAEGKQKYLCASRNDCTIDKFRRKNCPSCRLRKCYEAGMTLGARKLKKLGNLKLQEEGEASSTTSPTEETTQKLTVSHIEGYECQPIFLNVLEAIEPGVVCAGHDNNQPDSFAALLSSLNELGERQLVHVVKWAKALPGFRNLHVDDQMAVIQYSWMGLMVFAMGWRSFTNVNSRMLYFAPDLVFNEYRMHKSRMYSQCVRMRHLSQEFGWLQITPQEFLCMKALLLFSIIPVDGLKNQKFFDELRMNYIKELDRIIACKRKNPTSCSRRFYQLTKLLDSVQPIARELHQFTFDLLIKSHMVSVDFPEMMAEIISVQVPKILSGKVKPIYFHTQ
Chain of rat Neonicotinoid receptor (NNR), Chrna7 (gene 25302) (Q05941 whole entry, looked up): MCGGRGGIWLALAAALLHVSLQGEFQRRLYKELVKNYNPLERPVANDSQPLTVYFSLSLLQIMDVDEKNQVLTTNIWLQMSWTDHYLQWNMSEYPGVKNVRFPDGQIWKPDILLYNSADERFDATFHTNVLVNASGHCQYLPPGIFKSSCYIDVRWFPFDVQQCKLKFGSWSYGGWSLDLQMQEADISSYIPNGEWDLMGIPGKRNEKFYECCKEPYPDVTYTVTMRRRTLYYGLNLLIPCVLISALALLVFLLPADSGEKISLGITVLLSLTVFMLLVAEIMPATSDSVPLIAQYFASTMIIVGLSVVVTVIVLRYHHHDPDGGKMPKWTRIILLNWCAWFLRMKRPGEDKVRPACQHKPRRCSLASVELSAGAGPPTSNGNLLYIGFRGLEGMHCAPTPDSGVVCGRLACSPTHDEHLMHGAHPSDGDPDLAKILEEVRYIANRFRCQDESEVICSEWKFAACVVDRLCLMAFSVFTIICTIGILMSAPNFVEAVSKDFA

The term AC50 denotes the concentration at which the activity in the assay is half-maximal. `Oc1c(Cl)cc(Cl)c(Cl)c1Cc1c(O)c(Cl)cc(Cl)c1Cl`: the AC50 is 5.67 µM (active) in assay [1], 6.76 µM (active) in assay [3], 24 µM (active) in [4] and 5 µM (active) in assay [5]. The call in assay [2] was inactive.
As to `CN(C)C(=O)Nc1ccc(Oc2ccc(Cl)cc2)cc1`, the result in [6] and in [2] was inactive. Also, the AC50 in [7] is 2.91 µM (active).
As for `C=C(C)C(=O)OCC(CC)(COC(=O)C(=C)C)COC(=O)C(=C)C`, the AC50 in assay [8] and in assay [9] was 24.6 µM (active) throughout.
On to `CC(C)(C)CC(C)(C)c1ccc(OCCOCC[N+](C)(C)Cc2ccccc2)cc1`, for which the AC50 was 4.14 µM (active) in [6] and 2.81 µM (active) in [11]. The outcome in assay [10] and in assay [7] was inactive.
On to `[O-]n1ccccc1=S.[O-]n1ccccc1=S.[Zn+2]`, for which the AC50 was 9.86 µM (active) in assay [6] and 0.104 µM (active) in assay [3].
Consider `CCC1CCCCC1`, for which the result in [10] was inactive.
`CCCCN(CCCC)C(=O)N(CCCC)CCCC`: the compound was called inactive in [9]. Further, the AC50 in assay [7] was 20.6 µM (active).
For the compound `O=C1OC[C@H](Cc2cccc(O)c2)[C@H]1Cc1cccc(O)c1`, the AC50 is 5.5 µM (active) in assay [12]; 8.4 µM (active) and 3.26 µM (active) in assay [7]; 4.16 µM (active) in [5].
For `COc1ccc(OC)c(N=Nc2c(O)ccc3ccccc23)c1`, the results for the AC50 in assay [6] and in assay [5] were 25 µM (active) and 2.85 µM (active), respectively. Also, the result in [10] was inactive.
`C=CC(C)C#N` (stereo not given): the result in assay [13] was inactive.
On to `CC=Cc1ccc(OC)c(OC)c1`, for which the compound was called inactive in assay [10].
With `CC(=O)Nc1ccc(C(=O)CCl)cc1`, in assay [2], the AC50 is 10.7 µM (active).
For `CN(c1nccc(=O)[nH]1)C1CCN(c2nc3ccccc3n2Cc2ccc(F)cc2)CC1`, the compound was classed as inactive in [12], in assay [9], in [10] and in assay [11]. In addition, in assay [2], the AC50 is 0.761 µM (active).
For `ClC(c1ccccc1)(c1ccccc1)c1ccccc1`, the result in [1] and in assay [3] was inactive.

Values taken from PubChem BioAssay (EPA / NIEHS).
